This passage reports outcome and PLD induction results from PubChem BioAssay (Tox21).

Records with an inconclusive call do not appear. Unmarked numbers belong to inactive results. Activity calls are given as the source filed them. The call rests on the fitted dose curve; in most records, active means well fitted activation curve with a large enough effect; inconclusive means small, poorly fitted or top-dose-only effect; inactive means flat fitted curve, though single readings scatter.
On the % scale 0 is the no-effect control and ±100 the full control effect.

This experiment is described as follows: qHTS assay to identify small molecule phospholipidosis (PLD) inducers (AID 1259344). The conditions noted are these: HepG2 phospholipidosis, LipidTOX Red imaging, 24 h; series mostly up to 38.3 µM. From the text:
National Center for Advancing Translational Sciences [NCATS]
Drug-induced Phospholipidosis (PLD) caused by cationic amphiphilic drugs is characterized by the appearance of unicentric or multicentric-lamellar bodies when viewed under electron microscope. Electron microscopy is the gold standard method for PLD detection, however, this method is time-consuming and labor intensive, making it unsuitable for evaluating a large set of compounds. A cell-based phospholipidosis assay has been developed using the LipidTox reagent in HepG2 cells and miniaturized into a 1536-well plate format. Drug induced phospholipid accumulation is stained with the LipidTox dyes in red color which then is determined using an automated high content screening system.
HepG2 cells are dispensed at 900 cells/3 uL/well into Collagen I-coated 1536-well black-wall/clear-bottom assay plates (Greiner Bio-One, Monroe, NC) using the Multidrop Combi 8 channel dispenser (Thermo Fisher, Waltham, MA, USA). The assay plates are incubated at 37 C for 4 hours to allow the cell attachment. 3 uL of 1:500 LipidTOX Red dye is added using the dispenser, and then 23 nL compounds are added via a Wako Pintool station (Wako Automation, San Diego, CA). Amiodarone, a known PLD inducer, was used as a positive control and DMSO was used as a negative control. The assay plates were then incubated at 37 C for 24 hours.
For fixations, 4 uL of 8% paraformaldehyde fixative solution containing 10 ug/mL Hoechst 33342 in Dulbecco's phosphate-buffered saline (DPBS) is added using a Kalypsys washer/dispenser (Kalypsys, San Diego, CA, USA). After incubation at room temperature for 30 min, the assay plates are washed once with DPBS using a Kalypsys washer/dispenser. The assay plates are then sealed and stored at 4 C before imaging. The fluorescence intensities (595 nm excitation, 615 nm emission for LipidTOX; 352 nm excitation, 461 nm emission for Hoechst 33342) are measured using an ImageXpress Micro Widefield High Content Screening System (Molecular Devices, Sunnyvale, CA, USA) with a 20x Plan Fluor objective. Images are acquired for one site in each well and analyzed with the MetaXpress software (Molecular Devices) using the Transfluor module. Several algorithmic outputs, such as pit count per well, pit count per cell, pit integrated intensity per well, and pit integrated intensity per cell, are used for quantitative image analysis for PLD.
Background: In qHTS, concentration-response curves come from the screen itself.
Regarding `CC(CCc1ccc2c(c1)OCO2)NN` (stereo not given), the compound was classed as inactive.

In the case of `CCCCC1C(=O)N(c2ccccc2)N(c2ccc(O)cc2)C1=O` (stereo not given), the outcome was inactive.

Take `COC(=O)[C@@H]1CC2=CC(=O)CC[C@]2(C)[C@@]23O[C@@H]2C[C@@]2(C)[C@@H](CC[C@@]24CCC(=O)O4)[C@H]13`: the result was inactive.

Take `CC(=O)OCC(=O)[C@@]12OC(C)(C)O[C@@H]1C[C@H]1[C@@H]3C[C@H](F)C4=CC(=O)C=C[C@]4(C)[C@@]3(F)[C@@H](O)C[C@@]12C`: the call was inactive.

`O=C(O)C(Cc1cc(I)c(O)c(I)c1)c1ccccc1` (stereo not given): the call was inactive.

With `Cc1cc(O)c2c(O)c3c(O)cccc3cc2c1`, the outcome was inactive.

Turning to `CCC1(C)CC(=O)NC1=O` (stereo not given), the outcome was inactive.

With `CN1C(=O)CC(C)(c2ccccc2)C1=O` (stereo not given), the call was inactive.

`O=C(CCC1CCN(Cc2ccccc2)CC1)c1ccc2c(c1)NCCCC2`: the result was inactive.

With `CCOc1cc(N)c(Cl)cc1C(=O)NCC1CN(Cc2ccc(F)cc2)CCO1` (stereo not given), the compound was called inactive.

Turning to `CN(C(=O)C(Cl)Cl)c1ccc(OC(=O)c2ccco2)cc1`, the compound was called inactive.

For `Cc1cc(OI)c(C(C)C)cc1-c1cc(C(C)C)c(OI)cc1C`, the result was inactive.

As for `CN1CCCN=C1/C=C/c1cccs1`, the compound was classed as inactive.

With `CCc1c2c(nc3ccc(OC(=O)N4CCC(N5CCCCC5)CC4)cc13)-c1cc3c(c(=O)n1C2)COC(=O)[C@]3(O)CC`, the call was inactive.

In the case of `O=C(CCCCCCCCC#CI)Oc1ccccc1`, the PLD induction was 8.17% [at 7.66 µM].

Consider `N#C/C(=C1/SC[C@@H](c2ccc(Cl)cc2Cl)S1)n1ccnc1`, for which the outcome was inactive.

On to `CN1CCN(c2c(F)cc3c(=O)c(C(=O)O)cn4c3c2OCN4C)CC1`, for which the result was inactive.

On to `CCCCN(CCCC)CCCOC(=O)c1ccc(N)cc1`, for which the result was inactive.

On to `O=C(O)Cc1ccc(-c2ccccc2)cc1`, for which the result was inactive.

For `CCCCCCCCCCCC(=O)[O][Sn]([CH2]CCC)([CH2]CCC)[O]C(=O)CCCCCCCCCCC`, the result was inactive.

For `CC(=O)[C@H]1CC[C@H]2[C@@H]3C[C@H](C)C4=CC(=O)CC[C@]4(C)[C@H]3[C@@H](O)C[C@]12C`, the compound was called inactive.

For the compound `CC(=O)[C@H]1CC[C@H]2[C@@H]3C=CC4=CC(=O)CC[C@@]4(C)[C@@H]3CC[C@]12C`, the call was inactive.

For the compound `CC(C)(O)c1ccccc1CC[C@@H](SCC1(CC(=O)O)CC1)c1cccc(/C=C/c2ccc3ccc(Cl)cc3n2)c1`, the compound was classed as inactive.

With `COCCOC(=O)C1=C(C)NC(C)=C(C(=O)OC/C=C/c2ccccc2)C1c1cccc([N+](=O)[O-])c1` (stereo not given), the call was inactive.

Take `O=C1OCCN1/N=C/c1ccc([N+](=O)[O-])o1`: the outcome was inactive.

For the compound `O=C(CCCCCCC(=O)Nc1ccccc1)NO`, the compound was called inactive.

For the compound `O=C(N/N=C/c1ccc([N+](=O)[O-])o1)c1ccc(O)cc1`, the compound was classed as inactive.

On to `O=C(NCCCN1CCOCC1)c1ccc(Cl)cc1`, for which the outcome was inactive.

As for `CCC(C(=O)OCCOCCN(CC)CC)c1ccccc1` (stereo not given), the outcome was inactive.

Regarding `COc1cc2[nH]c(=O)[nH]c(=O)c2cc1OC`, the call was inactive.

For the compound `Cc1cc2nc3ccc(=[N+](C)C)cc-3sc2cc1N`, the PLD induction is -3.22% [at 0.306 µM].

Take `Nc1nccs1`: the outcome was inactive.

`C[N+]1(C)CCC(=C(c2ccccc2)c2ccccc2)CC1`: the call was inactive.

For the compound `CCc1cccc(N(C)C(N)=Nc2cccc3ccccc23)c1`, the result was inactive.

`CCn1cc(C(=O)O)c(=O)c2cc(F)c(N3CCNCC3)nc21`: the call was inactive.

Consider `CO[C@H]1C=CO[C@@]2(C)Oc3c(C)c(O)c4c(O)c(c5c(c4c3C2=O)=NC2(CCN(CC(C)C)CC2)N=5)NC(=O)/C(C)=C\C=C/[C@H](C)[C@H](O)[C@@H](C)[C@@H](O)[C@@H](C)[C@H](OC(C)=O)[C@@H]1C`, for which the compound was called inactive.

Consider `CCCOC(=O)c1ccc(N)cc1`, for which the compound was classed as inactive.

Take `N#C/C(=C1\SCC(c2ccccc2Cl)S1)n1ccnc1` (stereo not given): the call was inactive.

Take `CC(=O)Oc1ccc2c(c1)CC[C@@H]1[C@@H]2CC[C@]2(C)[C@@H](O)CC[C@@H]12`: the compound was called inactive.

For the compound `CN1CCN(CCCN2c3ccccc3Sc3ccc(S(=O)(=O)N(C)C)cc32)CC1`, the compound was called inactive.
